This is part of a sample that, as a whole, favours compounds with a hit. Of some 83,000 tested, about 20% had one in any assay.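 How to read the values: 0–100, growth inhibition (40 = 60% inhibited); 0, no net growth; -100 to 0, cell death (-40 = 40% of starting cells died; -100 = all dead).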 Active and inactive are the calls of the source. The calls were made as follows: active = growth percent below 10; inactive = the rest.

The test concerns MDA-MB-468 breast. Nature of the test: NCI-60 one-dose screen, 48 h (100 = growth as untreated, 0 = no growth, -100 = all killed). As to conditions: 10 µM unless noted.
For `COc1ccc(-c2cn(Cc3cc4ccccc4s3)nn2)cc1OCCN1CCCCC1`, the growth is 63.8% (inactive).

As for `NCCCNc1nc2ccc(Cl)cc2c2c(=O)c3cc(F)ccc3sc12`, the growth was 43.3% (inactive).

Turning to `CCC(c1ccccc1)C(CC)c1ccc(O)c(O)c1` (stereo not given), the growth was 90.9% (inactive).

In the case of `COc1ccc(Nc2ncc(I)c(NCCCNC(=O)C3CCC3)n2)cc1`, the growth was -14.9% (active).

With `O=C(CSc1nc2ccccc2c(=O)n1-c1ccccc1)Nc1ccc(S(=O)(=O)Nc2nccs2)cc1`, the growth was 56.4% (inactive).

As to `COc1ccc(C(=O)c2cc3c(N)c(C(=O)Nc4ccc(C)cc4)sc3nc2C)cc1`, the growth was -16.8% (active).

On to `CCCCCCCCCCCC(=O)C(CCCCCCCCCC)C(=O)Nc1ccccc1` (stereo not given), for which the growth was 109% (inactive).

Regarding `Cc1c(Cc2ccccc2)c(=O)oc2c(C)c(OCC(=O)n3nc(C#N)cc3N)ccc12`, the growth is 114% (inactive).

Regarding `C#CCn1cc(C=C2C(=O)NC(=O)NC2=O)c2cc(Cl)ccc21`, the growth was 41.9% (inactive).

As for `Cc1cc(N2CCCC2)nc(NC2CCCC(Nc3ccnc4cc(Cl)ccc34)C2)n1` (stereo not given), the growth is -56.1% (active).

For `CCN(CC)CCCNCCCNc1cc(OC)cc2cccnc12`, the growth was -10.4% (active).

Consider `COc1ccc(OC)c(CCn2cncc2-c2c[nH]c3ccc(Cl)cc23)c1`, for which the growth was -14.9% (active).

With `C(=C\c1cn(-c2ccccc2)nc1-c1ccccc1)/c1nnc(-c2c[nH]c3ccccc23)o1`, the growth is 87.1% (inactive).

For the molecule `CCOC(=O)C1CCc2c(ccc3ccccc23)N1CCC#N` (stereo not given), the growth is 73.6% (inactive).

Consider `FC(F)(F)c1cc(CNc2nc(Cl)ncc2Br)cc(C(F)(F)F)c1`, for which the growth is 64.7% (inactive).

Take `O=S(=O)(NCCCNc1nccc(-c2[nH]c(-c3ccccc3)nc2-c2ccc(F)c(O)c2)n1)c1ccccc1`: the growth is 88.3% (inactive).

For `O=c1c(N=Nc2nccs2)c(-c2ccccc2)[nH]n1-c1nc(-c2ccccc2)cs1`, the growth is 29% (inactive).

For `Cc1ccc(C(=O)c2ccc(CC(=O)N/N=C/c3ccccc3O)n2C)cc1`, the growth is 81.1% (inactive).

Consider `c1ccc2c(c1)Cc1ccccc1N2CCN1CCCCC1`, for which the growth is 99.4% (inactive).

In the case of `CC(=O)Nc1scc[n+]1Cc1ccccc1`, the growth was 103% (inactive).

On to `CCc1cccc2c1S/C(=C/c1ccc(OC)cc1)C2=O`, for which the growth is 27.3% (inactive).

As for `CC[N+](C)(C)N`, the growth was 95.9% (inactive).

On to `O=C(Nc1nc2ccc(C(=O)N3CCN(c4ccc(Cl)c(Cl)c4)CC3)cc2s1)c1ccc(NCCc2ccccc2)c([N+](=O)[O-])c1`, for which the growth is 88.6% (inactive).

Turning to `O=C1CC(c2ccc3c(c2)OCO3)Nc2ccccc21` (stereo not given), the growth was 2.73% (active).

Turning to `CCNCc1c(-c2cccc(OC(F)(F)F)c2)[nH]c2ccc(N3CCCC3)cc2c1=O`, the growth is 36.6% (inactive).

Turning to `COc1ccccc1/C=C/C(=O)/C=C/c1ccccc1O`, the growth is -56.1% (active).

For the molecule `CCN(CC)CCN1C(=O)c2c(c3c4cc(Br)ccc4[nH]c3c3ccc4ccccc4c23)C1=O`, the growth is -80.7% (active).

`CCOC(=O)CC(=O)c1c(C)cc(C)cc1C`: the growth is 98.6% (inactive).

Turning to `Cc1ccc2nc(-c3ccc(N=Cc4ccccc4O)cc3)sc2c1`, the growth is 86.4% (inactive).

Consider `CCN1CCN(c2nc(NNC(=O)c3cccc(OC)c3)nc(N3CCN(C(c4ccccc4)c4ccccc4)CC3)n2)CC1`, for which the growth was 54.7% (inactive).

Take `COc1ccc(/C(C)=C(\c2ccc(OCCN3CCCCCC3)cc2)c2ccc(OC(=O)C3CCCCC3)cc2)cc1`: the growth is -74.5% (active).

`NS(=O)(=O)c1cc(C2(O)NC(=O)c3ccccc32)ccc1Cl` (stereo not given): the growth is 102% (inactive).

For the molecule `CC(=O)OCC(COC(C)=O)(COC(C)=O)COC(C)=O`, the growth was 102% (inactive).

`COC(=O)c1ccc2[nH]c(O)c(C(=Nc3ccc(N(C)C(=O)CN4CCN(C)CC4)cc3)c3ccc(C)cc3)c2c1`: the growth was -50.1% (active).

In the case of `O=C(NCc1ccc2c(c1)OCO2)NCC1CCCC(CNC(=O)NCc2ccc3c(c2)OCO3)C1` (stereo not given), the growth was 104% (inactive).

On to `COc1cc2c(c(OC)c1OC)CCC(c1cccc(C(=O)Nc3ccc(Br)cc3)c1)O2` (stereo not given), for which the growth was 38.2% (inactive).

For `COc1cc2ncnc(Nc3ccc(OCc4cccc(F)c4)c(Cl)c3)c2cc1NC(=O)C1CCCC1`, the growth was -2.53% (active).

With `COc1cc2oc(-c3cccc(C(=O)Nc4ccc5c(c4)OCO5)c3)cc(=O)c2c(O)c1OC`, the growth is 54.6% (inactive).

Turning to `N=C(N)c1ccc(-c2ccc(-c3ccc(Cl)cc3)o2)o1`, the growth is -21.5% (active).

On to `CC/C=C/C/C=C/C/C=C/C/C=C/C/C=C/C/C=C/CCC(=O)Nc1ccn([C@@H]2O[C@H](CO)[C@@H](O)C2(F)F)c(=O)n1`, for which the growth is 21.5% (inactive).

The values are drawn from PubChem BioAssay (NCI).
